# Source: PubChem BioAssay AID652105 (National Center for Advancing Translational Sciences (NCATS), 2013)
# Hit rate of the full screen: of about 330,000 compounds, about 4,100 (1.2%) were called active. About 2% were inconclusive and are not listed. Rule for the calls: active = max response of -50% or lower; inconclusive = between -30% and -50%; inactive = -30% or higher. What follows is part of a selection rich in actives, with near analogues and random picks from the rest.
# Target: Phosphatidylinositol 5-phosphate 4-kinase type-2 alpha (Homo sapiens) (UniProt P48426)
# Assay: qHTS for Inhibitors of phosphatidylinositol 5-phosphate 4-kinase (PI5P4K); note: value at the top dose of about 77 µM
# Conditions: PI5P4Kalpha enzyme, ADP-Glo luminescence, 60 min; active compounds read low
# How it was run: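 Reactions run in 0.038 M HEPES pH 7.4, 0.28 mM EGTA, 0.1% CHAPS and 5% DMSO, with PI5P4Kalpha, substrate, compound and 5 microM ATP final, one hour at room temperature. Readout is ADP-Glo luminescence.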
# % is set by controls: 0 for no effect and ±100 for the full control effect.
# Sequence of Phosphatidylinositol 5-phosphate 4-kinase type-2 alpha (Homo sapiens) (P48426 whole entry, looked up): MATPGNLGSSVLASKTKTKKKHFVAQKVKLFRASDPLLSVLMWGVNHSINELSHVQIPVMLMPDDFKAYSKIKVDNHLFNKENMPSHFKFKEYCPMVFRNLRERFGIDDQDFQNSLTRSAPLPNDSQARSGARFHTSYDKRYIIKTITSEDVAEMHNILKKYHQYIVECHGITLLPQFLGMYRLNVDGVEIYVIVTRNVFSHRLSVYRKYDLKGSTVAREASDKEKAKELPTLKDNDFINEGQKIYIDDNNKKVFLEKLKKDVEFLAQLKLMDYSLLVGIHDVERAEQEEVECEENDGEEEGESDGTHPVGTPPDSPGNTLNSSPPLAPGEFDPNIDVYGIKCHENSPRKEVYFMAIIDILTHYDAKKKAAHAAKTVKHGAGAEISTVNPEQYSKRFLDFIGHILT
row,Compound,max response
1,COc1cc(CN2CC(C)CC(C)C2)cc([N+](=O)[O-])c1O (centres undefined),0.224% (inactive)
2,O=C(COc1ccccc1Cl)Nc1ccc(C(=O)c2ccc(C(=O)O)cc2)cc1,-70.5% (active)
3,CC(=O)NCCc1nc2cc(NC(=O)c3ccccc3)ccc2n1C,-3.2% (inactive)
4,C=CCn1c(=S)[nH]c2scc(-c3ccco3)c2c1=O,-84.2% (active)
5,CC(C)Nc1nnc(SCC(=O)c2c[nH]c3ccccc23)s1,-3.57% (inactive)
6,CCCCOCCCNC(=O)C[C@@H]1C[C@@]2(C(=O)OCC)CCCC=C2N(CCC2=CCCCC2)C1=O,1.62% (inactive)
7,COc1ccccc1Cc1c(-c2ccc(Cl)cc2)nc2ccc(Cl)cn12,-3.05% (inactive)
8,C[C@H]1CN([C@@H](C)CO)C(=O)CCCn2nncc2CO[C@@H]1CN(C)S(=O)(=O)c1cccc(C#N)c1,8.11% (inactive)
9,COC(=O)C1=C(C(=O)OC)C(c2cc([N+](=O)[O-])ccc2O)c2sc(=O)[nH]c2S1 (centres undefined),-81% (active)
10,O=C(c1ccc(Cl)s1)N(Cc1nnc(-c2ccccc2Cl)o1)C1CC1,3.41% (inactive)
11,CCOC(=O)C=Cc1ccc(C(=O)OCC)[nH]1,2.97% (inactive)
12,OC(c1ccccc1)c1nc(-c2cnc3ccccc3c2)cs1 (centres undefined),-0.318% (inactive)
13,COc1ccc(OC)c(C(O)c2ncc(-c3cccc(C(F)(F)F)c3)[nH]2)c1 (centres undefined),-2.56% (inactive)
14,CCCc1[nH]nc2c1C(C1CC=CCC1)C(C#N)=C(N)O2 (centres undefined),-60.2% (active)
15,CCOC(=O)[C@]12CCCC=C1N(Cc1ccc3c(c1)OCO3)C(=O)[C@H](CC(=O)NCc1cccs1)C2,3.13% (inactive)
16,O=C(COC(=O)Cc1ccc(Cl)cc1Cl)NCc1ccco1,0.392% (inactive)
17,COc1ccc(N(C(=O)c2cccnc2)S(=O)(=O)c2ccc3c(c2)n(C)c(=O)n3C)cc1,-3.4% (inactive)
18,O=C(Nc1ccc2c(c1)OCCO2)C1c2ccccc2OCC(=O)N1Cc1ccccn1 (centres undefined),6.39% (inactive)
19,NC(=O)CCN1CCN(S(=O)(=O)/C=C/c2ccccc2)CC1,0.132% (inactive)
20,CCC(c1nc2ccccc2[nH]1)n1c(=O)c(-c2cccs2)nc2ccccc21 (centres undefined),1.88% (inactive)
21,COc1c(C)cc(C(O)c2ncc(-c3cccc(C(F)(F)F)c3)[nH]2)cc1C (centres undefined),-7.49% (inactive)
22,CC(C)[C@H](NC(=O)c1ccccc1F)C(=O)Nc1cccc(S(=O)(=O)N2CCOCC2)c1,0.136% (inactive)
23,CCOc1ccc2nc(N(CCN(C)C)C(=O)c3ccc4ccccc4c3)sc2c1,-3.3% (inactive)
24,O=C(NNC(=O)c1cc2c(s1)CCCC2)c1ccccc1,0.43% (inactive)
25,Cc1sc2nc(CSCC(=O)Nc3c(Cl)cccc3Cl)[nH]c(=O)c2c1C,1.38% (inactive)
26,CC1(C(=O)NCc2ccc3c(c2)OCO3)CCN1C(=O)Cc1cccc2ccccc12 (centres undefined),1.27% (inactive)
27,Cc1ccc(C(=O)O)cc1-c1ccc(/C=C2\SC(=O)N(CC(=O)Nc3ccc4c(c3)OCO4)C2=O)o1,-59.9% (active)

row,Compound,max response
1,CCSc1nc(O)c(C(c2cccc(OC)c2)c2c(O)nc(SCC)[nH]c2=O)c(=O)[nH]1,-58.8% (active)
2,CCc1nc2c(OCCC3CCCCC3)cccn2c1N(C)C(=O)c1ccco1,-1.87% (inactive)
3,O=C1c2ccccc2C(=O)N1CCCCCCN1C(=O)c2ccccc2C1=O,1.45% (inactive)
4,COc1ccc(NC(=O)C2Cc3c(-c4cccc(NC(C)=O)c4)ccnc3O2)cc1OC (centres undefined),-8.09% (inactive)
5,O=C(O)c1ccc2c(=O)n3c(nc2c1)/C(=C/c1ccc(OC(F)F)cc1OC(F)F)CC3,-50.1% (active)
6,O=C(NCc1ccco1)c1cccc(-c2ccc3nncn3c2)c1,5.11% (inactive)
7,COCCCN1C(=O)c2ccc(C(=O)Nc3ccc(OC)cc3OC)cc2C1=O,2.76% (inactive)
8,Cc1ccc(Cc2c(-c3ccccc3)nc3ccc(Cl)cn23)cc1,3.67% (inactive)
9,O=C(Cc1ccc([N+](=O)[O-])cc1)NCCS(=O)(=O)N1CCN(c2ccccc2)CC1,-2.51% (inactive)
10,O=C(CSc1nc2c(cnn2-c2ccc(F)cc2)c(=O)[nH]1)N1CCCCCC1,-3.16% (inactive)
11,Cc1ccc(NC(=O)Cn2c(C)csc2=O)cc1,6.3% (inactive)
12,Cc1ccc(C(=O)Nc2ccc3c(c2)OCO3)cc1S(=O)(=O)N1CCCCC1,0.934% (inactive)
13,O=C(c1cc2c(s1)CCC2)N1CCN(c2ccccc2)CC1,-53% (active)
14,Cc1cc(C(=O)N2CCCC2(C)C(=O)O)c(C)o1 (centres undefined),-1.39% (inactive)
15,COc1ccc(Cc2nnc(NC(=O)Cc3cccs3)s2)cc1,-87.6% (active)
16,COc1ccccc1CNc1nc(Nc2ccccc2Cl)c2sccc2n1,-3.83% (inactive)
17,COc1cccc(-c2nc3nc(C)cc(C)n3c2NC2CCCCC2)c1,-7.02% (inactive)
18,O=c1oc(/C=C/c2ccccc2)nc2ccccc12,8.43% (inactive)
19,O=C(CCCCCN1C(=O)c2cccc3cccc(c23)C1=O)NCc1ccco1,0.75% (inactive)
20,OC[C@@H]1CN(Cc2ccncc2)C[C@H](n2cnc3c(N4CCN(c5ccccc5)CC4)ncnc32)O1,3.53% (inactive)
21,COc1ccc(OC)c2sc(NC(=O)C3COc4ccccc4O3)nc12 (centres undefined),2.71% (inactive)
22,CC(=O)NCC(=O)N(Cc1ccco1)C1(C(=O)NC2CCCC2)CCCCC1,1.69% (inactive)
23,CCCNC(=O)C1(C)CCN(Cc2ccc(Cl)c(Cl)c2)C1 (centres undefined),6.81% (inactive)
24,O=C1C=C(NS(=O)(=O)c2ccccc2)C(=O)c2ccccc21,1.96% (inactive)
25,COc1ccc(-c2cc(C(=O)N(C)Cc3ccccc3)c3ccccc3n2)cc1,15.4% (inactive)
26,COc1cc2cc(C(=O)N/N=C/c3cccc(OC)c3OC)[nH]c2cc1OC,0.853% (inactive)
27,COc1cc(O)c2c(=O)c3c(O)c(O)ccc3oc2c1OC,-7.12% (inactive)
